Measured values taken from PubChem BioAssay AID1117283 (Broad Institute, 2014).
Entries with a potency or affinity are not part of this list. Values without a mark were called inactive.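 Rule for the calls: active = fluorescent signal decreased by at least 40%; inconclusive = no clear call, values can overlap the other calls; inactive = the rest, including activity opposite to the expected direction.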

assay: fibronectin fibrillogenesis inhibitors in fibroblasts, dose response, AH1F cells, Alexa488-fibronectin fluorescence, cherry-pick, set 2 (AID 1117283); details: Alexa488-fibronectin deposition fluorescence, overnight; series mostly up to 35 µM; activity change, negative = inhibition: at the top concentration;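 note: AH1F fibroblasts given Alexa488-labelled fibronectin at 24 nM final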

| SMILES | activity change, negative = inhibition |
| --- | --- |
| O=C(Nc1ccccc1F)N1C[C@H]2[C@@H](c3ccccc31)[C@H](CO)N2C(=O)C1CC1 | -11.4% |
| O=S(=O)(c1ccccc1F)N1CC[C@@H]2[C@@H](CO)Nc3ccc(-c4cccc(F)c4)cc3[C@@H]21 | 15.1% |
| C[C@H]1CN([C@@H](C)CO)C(=O)c2cc(-c3ccccc3)cnc2O[C@H]1CN(C)Cc1ccccc1 | 11.9% |
| C[C@@H]1CN([C@H](C)CO)C(=O)c2cc(NC(=O)C3CCCCC3)ccc2O[C@H]1CN(C)Cc1ccc(-c2ccccc2)cc1 | -2.89% |
| COc1ccccc1N(CC(=O)N(CC(C)C)CC(C)C)S(=O)(=O)c1cccs1 | 2.52% |
| Cn1cnc(S(=O)(=O)N2CCN(c3ccccc3)CC2)c1 | -6.26% |
| CC(C)CNC(=O)c1coc(=O)c(Br)c1 | 1.96% |
| COc1ncccc1C(=O)NC1CCCc2c1cnn2-c1ccc(C)c(C)c1 (centres undefined) | -5.54% |
| O=S(=O)(c1cccc(F)c1)N1CC[C@@H]2[C@@H](CO)Nc3ccc(-c4cccc(F)c4)cc3[C@@H]21 | 4.96% [at 30 µM] |
| COc1cccc(-c2ccc3c(c2)[C@@H]2[C@@H](CCN2S(=O)(=O)c2cccc(OC)c2)[C@H](CO)N3)c1 | -8.42% |
| O=S(=O)(c1cccc(F)c1)N1CC[C@@H]2[C@H]1c1cc(-c3cccc(F)c3)ccc1N[C@@H]2CO | -11.1% |
| CCCCOc1ccc(C(C)NC(=O)C2CCCN(S(=O)(=O)CCC)C2)cc1 (centres undefined) | 2.62% |
| CO[C@H]1CN(C)C(=O)c2cc(NC(=O)Nc3ccc(Cl)c(Cl)c3)ccc2OC[C@@H](C)NC[C@@H]1C | -5.32% |
| C[C@@H]1CN([C@H](C)CO)C(=O)c2cc(-c3ccccc3)cnc2O[C@H]1CN(C)Cc1ccccc1 | 5.66% |
| O=C(c1cccnc1)N1C[C@H]2[C@@H](c3ccccc31)[C@H](CO)N2CC1CCCC1 | 8.16% |
| C[C@H](CO)N1C[C@H](C)[C@@H](CN(C)C(=O)Nc2cccc3ccccc23)Oc2c(NC(=O)Nc3ccc(C(F)(F)F)cc3)cccc2C1=O | 3.45% |
| C[C@@H]1CN([C@@H](C)CO)C(=O)c2cc(NC(=O)CCCN(C)C)ccc2O[C@@H]1CN(C)Cc1ccc(-c2ccccc2)cc1 | -1.8% |
| C=CCC[C@H](Cc1ccc(F)cc1)C(=O)OC[C@H](Cc1c[nH]c2ccccc12)NC(=O)[C@@H](CC=C)CC(=O)N[C@@H](CO)Cc1ccccc1 | -11.5% |
| COCC(=O)Nc1ccc2c(c1)C(=O)N(C)[C@@H]1CC[C@H](CC(=O)NCc3ccccc3Cl)O[C@@H]1CO2 | -0.399% |
| O=C(CCC(=O)c1cccs1)NCc1cccnc1 | -2.53% |
| O=C(CCNS(=O)(=O)c1cccc2nonc12)NC1CCCc2ccccc21 (centres undefined) | 2.12% |
| CO[C@@H]1CN(C)C(=O)c2cc(NC(=O)Nc3cc(Cl)cc(Cl)c3)ccc2OC[C@@H](C)NC[C@@H]1C | 7.38% |
| C[C@@H]1CN([C@@H](C)CO)C(=O)c2cc(-c3ccccc3)cnc2O[C@H]1CN(C)Cc1ccccc1 | 6.85% |
| CC1(C)Cc2c(C#N)c(SCC(=O)c3ccccc3)nc(N3CCOCC3)c2CS1 | -6.32% |
